# HT1080NT lethal: kills 2HG-producing HT-1080-NT fibrosarcoma cells; Potency, µM (series often up to 46.1 µM), actives largely listed as cytotoxic; hit rate 1.6% among 360,000; HT-1080-NT fibrosarcoma viability, CellTiter-Glo ATP luminescence, 48 h;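 further: NT is the 2HG producing partner of a matched IDH1 knockdown line; nearly all actives have a fitted effect of over 55% in size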
#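 Viability of the 2HG-overproducing fibrosarcoma line after 48 hours of compound exposure at 37 degrees C was determined by luminescence with CellTiter-Glo, and concentration-effect curves were then fitted and categorized.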
# TDP1 cell noCPT: qHTS for Inhibitors of human tyrosyl-DNA phosphodiesterase 1 (TDP1): qHTS in cells in absence of CPT; DT40 Tdp1-/- hTDP1 cells, no CPT, ATP luminescence, 48 h; Potency, µM (titrated, usually from 46.2 µM), actives largely listed as inhibitors; hit rate 15% among 420,000; further: nearly all actives have a fitted effect of over 55% in size
#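 Growth kinetics read by CellTiter-Glo luminescence after ≥48 hr at 37 °C. Cells: DT40 Tdp1-/- stably carrying human TDP1, 400 per well, compound exposure in the absence of CPT (DMSO vehicle).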
# HT1080 IDH1KD tx: HT-1080 IDH1 knockdown cell toxicity (counter line) | HT-1080 IDH1 knockdown viability, ATP luminescence, 48 h | AID 686971 | hit rate 2% among 360,000 | Potency, µM (top dose mostly 46.1 µM), most hits filed as cytotoxic
#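 Luminescent ATP read-out (CellTiter-Glo, 10 min at room temperature) after 48 h compound exposure at 37 °C gave viability of IDH1-knockdown HT-1080 cells. Activity was normalised to DMSO and cell-free wells, then fitted as concentration-response curves.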
# TDP1 cell CPT: DT40-hTDP1 cell growth loss with CPT. Potency, µM (doses to about 46.2 µM), hits mostly inhibitors. AID 686979. hit rate 12% among 420,000. chicken DT40 Tdp1-/-;hTDP1 cells + 20 nM CPT, ATP luminescence, 48 h; further: nearly all actives have a fitted effect of over 55% in size
#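 Chicken DT40 Tdp1-/- cells complemented with human TDP1, 400 cells/well, exposed to compounds plus 20 nM camptothecin for at least 48 h at 37 C; viability read as ATP content by CellTiter-Glo luminescence.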
# IL1B secr inh: blocks inflammasome-driven IL-1 beta release; AID 743279; activity change, % at 57.5 µM; THP-1 LPS/ATP IL-1B secretion, AlphaLISA, 16 h; hits give low values; hit rate 4.7% among 360,000; in the data active means activity change below about -50%; inconclusive means mostly about -30% to -49%
#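 THP-1 cells pretreated 1 hr with compounds (up to 57.5 uM final), then stimulated with LPS (250 ng/mL final) plus ATP (1.25 mM final); secreted IL-1B measured by AlphaLISA after 16 hr, decreased signal indicating inhibition.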
# Hits are given with their value; n = inactive; u = inconclusive; x = not tested or not shown; ! = not active in a repeat; [ ] = another dose, or the depositor's remark. Compounds with a hit are over-represented: about 19% of the library has one in this group of screens. Unless noted, the call rests on the fitted dose curve; in most records, active means well fitted curve in the direction sought with a large enough effect; inconclusive means small, poorly fitted or top-dose-only effect, or another doubt; inactive means no such curve, though single readings can be large; an effect the other way counts as inactive or inconclusive.
SMILES,HT1080NT lethal,TDP1 cell noCPT,HT1080 IDH1KD tx,TDP1 cell CPT,IL1B secr inh
CCCN1Cc2cccc(C(=O)N3CCN(c4cc(Cl)ccc4C)CC3)c2C1=O,n,13µM,n,u,u
Cc1coc2cc3oc(=O)c(CCC(=O)NC4CC4)c(C)c3cc12,n,13µM,n,16.4µM,n
Clc1ccccc1C1=CC(c2ccco2)n2ncnc2N1 (stereo unspecified),n,u,n,n,n
CCOC(=O)c1cccc(NC(=O)C2CCCN(c3nnc(N4CCCC4=O)s3)C2)c1 (stereo unspecified),n,n,n,u,n
COC(=O)COc1cccc2c(=O)n(CC(=O)Nc3ccc4c(c3)OCCO4)ccc12,n,n,u,n,-50
C[C@H](O)[C@@H]1CN2CCc3c([nH]c4ccc(-c5ccc6c(c5)OCO6)cc34)[C@@H]2C[C@@H]1N(C)C(=O)Nc1cc(Cl)cc(Cl)c1,9.2µM,3.3µM,7.3µM,4.1µM,n
CCC(=O)N1CCc2cc(S(=O)(=O)Nc3ccccc3C)ccc21,n,u,n,n,n
CCOC(=O)c1cc(-c2ccccc2)n(CCC(=O)NC2CCCCC2)c1C,x,13µM,x,u,x
CC1CCc2c(nc3ncnn3c2NCCc2ccccc2F)C1 (stereo unspecified),n,13µM,n,u,x
Cc1cc2oc(C(=O)Nc3c(C)n(C)n(-c4ccccc4)c3=O)cc(=O)c2cc1C,x,n,x,n,x
COc1ccccc1N1CCN(C(=O)c2cc(S(=O)(=O)N3CCC(C)CC3)cn2C)CC1,x,u,x,21µM,x
Cc1nc2c(-c3ccccc3)cnn2c(N)c1-c1ccccc1,u,u,u,n,-78
NC(=O)CC[C@H](NC(=O)c1ccc(F)cc1)C(=O)OCC(=O)NCc1ccc(F)cc1,n,u,n,u,n
O=[N+]([O-])c1ccccc1Nc1c2ccccc2nc2ccccc12,n,u,u,21µM,n
CC(C)NC(=O)C1(C)CCN1C(=O)c1cccn1C (stereo unspecified),n,n,n,n,n
O=C(Nc1cccc(C(F)(F)F)c1)C1Cc2c(-c3ccc(Cl)cc3)ccnc2O1 (stereo unspecified),u,u,u,u,n
CCOC(=O)Cc1csc(NC(=O)/C=C/c2ccc(OC)cc2)n1,n,21µM,n,10µM,n
O=C(NC(=S)Nc1ccc(N2CCCCC2)cc1)c1ccco1,7.1µM,n,14µM,n,n
CCOc1cccc(CC(=O)N2CCc3c([nH]c4ccccc34)C2c2ccc(Cl)cc2)c1OCC (stereo unspecified),x,15µM,x,10µM,x
COc1cccc(OC)c1C(=O)Nc1ccc(CN2CCCCC2)cc1,n,n,n,n,n
CCOc1ccc(-c2csc3ncn(-c4ccc(OC)cc4)c(=O)c23)cc1,n,16µM,n,u,u
COc1ccc2c(c1)c(=O)c(C(=O)c1ccc(Cl)cc1)cn2CC(=O)Nc1ccc2c(c1)OCO2,x,n,x,n,x
Cc1ccc(NC(=S)NCCN(C2CCCCC2)C2CCCC2)cc1C,u,u,u,20.6µM,-67.1
Cc1cc(C)cc(OCc2nnc(SCC(=O)N3CCN(c4ccccc4)CC3)o2)c1,n,n,n,u,n
COc1cccc(/C=N/Nc2snc(SC)c2C#N)c1,u,n,u,n,n
SMILES,HT1080NT lethal,TDP1 cell noCPT,HT1080 IDH1KD tx,TDP1 cell CPT,IL1B secr inh
COc1ccc(S(=O)(=O)N2CCN(CC(=O)Nc3ccc(C)c(F)c3)CC2)cc1,n,18µM,n,u,-61
O=C(NCC(c1ccco1)S(=O)(=O)c1ccc(Cl)cc1)c1ccc(C(F)(F)F)cc1 (stereo unspecified),x,12µM,x,9.2µM,x
CN(C)CCCN(C(=O)c1cc2cc([N+](=O)[O-])ccc2s1)c1nc2cc3c(cc2s1)OCCO3,u,2.3µM,u,1.3µM,n
Cc1ccc(CSC2=NCCN2C(=O)c2ccc(S(=O)(=O)N(C)C)cc2)cc1,n,u,n,n,n
CCN(CC)C(=O)c1nn(Cc2ccccc2)c(=O)c2ccccc12,n,n,n,n,n
Cc1ccc(-c2noc(CCC(=O)N3CCN(c4cc(C)ccc4C)CC3)n2)cc1,n,n,n,n,n
Cc1cccc(CNc2ncncc2-c2ccccc2CN(C)C)c1,x,n,x,n,x
Cc1cccc(N2CCN(CC(=O)NCc3ccc(Cl)cc3)CC2)c1C,n,4.11µM,n,u,-63.9
CC(C)Cc1nc2oc3c(NCc4cccnc4)ncnc3c2c2c1CCC2,n,n,n,n,n
NC(=O)c1ccsc1NC(=O)COC(=O)/C=C/c1ccccc1[N+](=O)[O-],n,16.4µM,n,u,n
O=C(COC(=O)c1cnccn1)NCc1ccc2c(c1)OCO2,n,n,u,n,n
CC(=O)n1cc(N(C(=O)CCl)c2ccc(C)cc2)c2ccccc21,2.3µM,1.6µM,2.9µM,3.3µM,-95
CC(=O)c1cc(-c2ccc(F)cc2)n(CCC(=O)NCc2ccccc2C)c1C,x,u,x,16µM,x
O=C1c2ccc3c4c(ccc(c24)C(=O)N1CCCCO)C(=O)N(CCCCO)C3=O,23.1µM,2.59µM,11.6µM,2.06µM,-71.8
CCCCNc1ncnc2c1nnn2C,x,n,x,n,x
Cc1ccc(CCNC(=O)c2ccc3c(Cl)c4c(nc3c2)CCCC4)cc1,x,18.4µM,x,u,x
COc1cc(NC(=O)c2cc(-c3cccc(O)c3)on2)cc(OC)c1OC,u,13µM,u,u,n
CCOc1ccc2nc(SCC(=O)NNC(=O)c3ccco3)c(C)cc2c1,n,n,n,n,n
COc1ccc(-c2cc3c(c4c2ccn4C)C2CCC3C2)cc1OC (stereo unspecified),u,26µM,n,u,n
CN(C)CCNC(=O)C(=O)Nc1ccc2c(c1)N(S(=O)(=O)c1cccs1)CCC2,n,7.3µM,u,16µM,n
O=c1c2ccccc2nc(/C=C/c2cc(Br)ccc2O)n1CCCO,u,16.4µM,u,u,-100.5
COc1ccc(-n2c(C)c(C(C)=O)c3cc(OC(=O)c4ccc(C)cc4)ccc32)cc1,x,23µM,x,u,x
